Most compounds without a hit are left out; they make up all but 19% or so of the library.
HT1080-NT tox – qHTS for induction of synthetic lethality in tumor cells producing 2HG: qHTS for the HT-1080-NT fibrosarcoma cell line | Potency, µM (titrated, usually from 46.1 µM), inactives show at the highest dose activity, negative = less viability, usual class: cytotoxic | AID 686970, 2013 | HT-1080-NT fibrosarcoma viability, CellTiter-Glo ATP luminescence, 48 h | actives 1.6% (n = 360,000);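 note: NT is the 2HG producing partner of a matched IDH1 knockdown line; potency is the fitted concentration of half-maximal effect; 0% = DMSO-treated cells and -100% = media-only wells without cells; nearly all actives have a fitted effect of over 55% in size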
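Read-out is CellTiter-Glo luminescence after 10 minutes at room temperature, following 48 hours' compound treatment of HT-1080-NT cells (750 cells/well, RPMI, 5% FBS, 37 degrees C).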
HT1080 IDH1KD tx – qHTS for induction of synthetic lethality in tumor cells producing 2HG: qHTS for the HT-1080-IDH1KD cell line | actives 2% (n = 360,000) | Potency, µM (series often up to 46.1 µM), for the others: at the highest dose activity, negative = toxicity, usual class: cytotoxic | AID 686971, 2013 | HT-1080 IDH1 knockdown viability, ATP luminescence, 48 h;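 note: potency is the fitted concentration of half-maximal effect; 0% = DMSO wells and -100% = cell-free medium wells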
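After a 2 h attachment period, IDH1KD HT-1080 cells took pin-transferred compound for 48 h at 37 °C; ATP-based luminescence after 10 min room-temperature reagent incubation reported viability.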
DT40 TDP1 no CPT – qHTS for Inhibitors of human tyrosyl-DNA phosphodiesterase 1 (TDP1): qHTS in cells in absence of CPT | DT40 Tdp1-/- hTDP1 cells, no CPT, ATP luminescence, 48 h | Potency, µM (doses to about 46.2 µM), without a hit: at the top dose activity change, negative = growth inhibition, hits mostly inhibitors | actives 15% (n = 420,000) | AID 686978, 2013; note: potency is the fitted concentration of half-maximal effect; nearly all actives have a fitted effect of over 55% in size
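DT40 Tdp1-/-;hTDP1 cells, no CPT (DMSO vehicle only), 400 cells/well; compounds pin-transferred; ≥48 hr, 37 °C; CellTiter-Glo 30 min RT dark, luminescence read.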
IL1B secr inh – qHTS for Inhibitors of Inflammasome Signaling: IL-1-beta AlphaLISA Primary Screen; THP-1 LPS/ATP IL-1B secretion, AlphaLISA, 16 h; hits give low values; actives 4.7% (n = 360,000); AID 743279, 2014; activity change, % at 57.5 µM; in the data active = activity change below about -50%; inconclusive = mostly about -30% to -49%
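THP-1 cells pretreated 1 hr with compounds (up to 57.5 uM final), then stimulated with LPS (250 ng/mL final) plus ATP (1.25 mM final); secreted IL-1B measured by AlphaLISA after 16 hr, decreased signal indicating inhibition.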
ELG1 repair inh – qHTS screen for small molecules that inhibit ELG1-dependent DNA repair in human embryonic kidney (HEK293T) cells expressing luciferase-tagged ELG1 | HEK293T ELG1-luciferase reporter, luminescence, 16 h; DNA damage induced by 5-fluorouridine | Potency, µM (doses to about 46.1 µM), for the others: at the top dose activity change, negative = inhibition, actives largely listed as inhibitors | actives 2.3% (n = 330,000); note: potency is the fitted concentration of half-maximal effect; nearly all actives have a fitted effect of over 55% in size
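DMSO vehicle served as the neutral condition. Each well held 2,000 cells given 5-fluorouridine plus compound; after 16 hr at 37 °C/5% CO2, ONE-Glo was added and luciferase measured 30 min later.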
DT40 TDP1 CPT – qHTS for Inhibitors of human tyrosyl-DNA phosphodiesterase 1 (TDP1): qHTS in cells in presence of CPT. chicken DT40 Tdp1-/-;hTDP1 cells + 20 nM CPT, ATP luminescence, 48 h. Potency, µM (series often up to 46.2 µM), for inactives: top-dose activity change, negative = growth inhibition, most hits filed as inhibitors. actives 12% (n = 420,000); note: potency is the fitted concentration of half-maximal effect; nearly all actives have a fitted effect of over 55% in size
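Chicken DT40 Tdp1-/- cells complemented with human TDP1, 400 cells/well, exposed to compounds plus 20 nM camptothecin for at least 48 h at 37 C; viability read as ATP content by CellTiter-Glo luminescence.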
Numbers without * were called inactive; [ ] = another dose, or the depositor's remark. Unless noted, calls come from the whole dose curve; as a rule, active = well fitted curve in the direction sought with a large enough effect; inconclusive = small, poorly fitted or top-dose-only effect, or another doubt; inactive = no such curve, though single readings can be large; an effect the other way counts as inactive or inconclusive. Unless noted, % is set by controls: 0 for no effect and ±100 for the full control effect.

What do the screens show for `Cc1cccc(N2CCN(C3=NC(=O)C(Cc4ccccc4)S3)CC2)c1` (centres undefined)?
HT1080-NT tox: -2%; HT1080 IDH1KD tx: 2%; DT40 TDP1 no CPT: 15µM*; IL1B secr inh: -4; ELG1 repair inh: -11%; DT40 TDP1 CPT: inconclusive

Results for CCn1nc(C)cc1C(=O)N1CCCC(Nc2ccc(C(C)C)cc2)C1 (centres undefined) ?
HT1080-NT tox: 0%; HT1080 IDH1KD tx: -3%; DT40 TDP1 no CPT: inconclusive; IL1B secr inh: -1; ELG1 repair inh: inconclusive; DT40 TDP1 CPT: -28%

What do the screens show for `CCOc1ccc(NC(=O)c2ccc(CN3C(=O)C(C)=C(c4ccc(C)cc4)S3(=O)=O)cc2)cc1`?
DT40 TDP1 no CPT: inconclusive; DT40 TDP1 CPT: -10%

Results for CCC(CC)C(=O)N(C)c1c(C)nc2c(OCC(=O)N(C)C)cccn12 ?
HT1080-NT tox: inconclusive; HT1080 IDH1KD tx: 12%; DT40 TDP1 no CPT: 0%; IL1B secr inh: 11; DT40 TDP1 CPT: -15%

What do the screens show for `COCCCNCCCOc1ccc(C)cc1Br`?
HT1080-NT tox: -12%; HT1080 IDH1KD tx: -16%; DT40 TDP1 no CPT: inconclusive; IL1B secr inh: -20; ELG1 repair inh: 15%; DT40 TDP1 CPT: inconclusive

How did CC(C)(C)S(=O)N1Cc2cc(C(=O)NCC(F)(F)F)nc(-c3cccc(-c4cccc(F)c4)c3)c2[C@H]1CCO (some centres undefined) do in these assays?
HT1080-NT tox: -19%; HT1080 IDH1KD tx: -28%; DT40 TDP1 no CPT: 21µM*; IL1B secr inh: inconclusive; DT40 TDP1 CPT: inconclusive

What do the screens show for `CC(=O)c1ccc(-c2cc(F)cc3c2OC(CNC(=O)Cc2cn4ccsc4n2)C3)s1` (centres undefined)?
DT40 TDP1 no CPT: -23%; DT40 TDP1 CPT: 2%[9.04 µM]

How did CC(=O)N1CCc2c(sc3c2c(=O)n(Cc2ccccc2)c(=O)n3Cc2ccccc2Cl)C1 do in these assays?
DT40 TDP1 no CPT: 23µM*; DT40 TDP1 CPT: inconclusive

Results for CS(=O)(=O)Nc1ccccc1-c1cccc2nccn12 ?
HT1080-NT tox: 3%; HT1080 IDH1KD tx: 6%; DT40 TDP1 no CPT: 4%; IL1B secr inh: 14; DT40 TDP1 CPT: 3%

What do the screens show for `C[C@H]1CN([C@@H](C)CO)C(=O)c2cc(Br)cnc2O[C@@H]1CN(C)C(=O)C1CCC1`?
HT1080-NT tox: 3%; HT1080 IDH1KD tx: -3%; DT40 TDP1 no CPT: inconclusive; IL1B secr inh: -13; DT40 TDP1 CPT: -27%

What do the screens show for `OC(Cc1ccccc1Br)c1ncc(-c2cccc(C(F)(F)F)c2)[nH]1` (centres undefined)?
HT1080-NT tox: inconclusive; HT1080 IDH1KD tx: 16µM*; DT40 TDP1 no CPT: 16µM*; IL1B secr inh: -61*; DT40 TDP1 CPT: 23µM*

How did COc1ccc2nc(NC(=O)C3CCCN(S(=O)(=O)c4cccs4)C3)sc2c1 (centres undefined) do in these assays?
HT1080-NT tox: -13%; HT1080 IDH1KD tx: -18%; DT40 TDP1 no CPT: 18µM*; IL1B secr inh: -59*; ELG1 repair inh: inconclusive; DT40 TDP1 CPT: inconclusive

What do the screens show for `COc1ccc(/C=N/Nc2nnc(C)n2N)cc1OC(C)=O`?
HT1080-NT tox: 23µM*; HT1080 IDH1KD tx: 16µM*; DT40 TDP1 no CPT: 18µM*; IL1B secr inh: 20; ELG1 repair inh: 3%; DT40 TDP1 CPT: 8.2µM*

Results for Nc1nc(N)c(-c2cccc(C(F)(F)F)c2)c(Cc2cccc(C(F)(F)F)c2)n1 ?
HT1080-NT tox: inconclusive; HT1080 IDH1KD tx: 4.6µM*; DT40 TDP1 no CPT: 1.3µM*; IL1B secr inh: -81*; DT40 TDP1 CPT: 2.9µM*

Results for COC(=O)c1c(SCC(=O)Nc2cccc(Cl)c2C)[nH]c2ccccc2c1=O ?
DT40 TDP1 no CPT: inconclusive; DT40 TDP1 CPT: 23µM*

What do the screens show for `OCCNc1nc(Nc2cccc(O)c2)nc2ccccc12`?
HT1080-NT tox: -11%; HT1080 IDH1KD tx: 0%; DT40 TDP1 no CPT: inconclusive; IL1B secr inh: -105*; ELG1 repair inh: inconclusive; DT40 TDP1 CPT: inconclusive

Results for O=C(NNC(=O)c1cc(OCC(F)(F)F)ccc1OCC(F)(F)F)c1ccc(Cl)c(Cl)c1 ?
HT1080-NT tox: -1%; HT1080 IDH1KD tx: 3%; DT40 TDP1 no CPT: inconclusive; IL1B secr inh: -22; ELG1 repair inh: inconclusive; DT40 TDP1 CPT: 23µM*

Results for CCc1ccc(-c2cc(C)no2)cc1S(=O)(=O)N1CCOc2ccc(C)cc21 ?
HT1080-NT tox: -10%; HT1080 IDH1KD tx: inconclusive; DT40 TDP1 no CPT: inconclusive; IL1B secr inh: 0; ELG1 repair inh: inconclusive; DT40 TDP1 CPT: inconclusive

How did C[C@@H]1CCCCO[C@@H](CN(C)S(=O)(=O)c2ccc(F)cc2)[C@@H](C)CN([C@H](C)CO)C(=O)c2cc(NC(=O)c3ccccc3)ccc2O1 do in these assays?
HT1080-NT tox: -21%; HT1080 IDH1KD tx: -8%; DT40 TDP1 no CPT: inconclusive; IL1B secr inh: -1; DT40 TDP1 CPT: inconclusive

Results for CC1=C(C(=O)N(C(C)C)C(C)C)CC(CC(=O)NCc2cccs2)C(=O)N1CCC1=CCCCC1 (centres undefined) ?
HT1080-NT tox: -15%; HT1080 IDH1KD tx: -14%; DT40 TDP1 no CPT: inconclusive; IL1B secr inh: -24; DT40 TDP1 CPT: inconclusive

Results for N#Cc1ccc(S(=O)(=O)N2CCC(C(=O)Nc3cccc(C(=O)NC4CC4)c3)CC2)cc1 ?
HT1080-NT tox: 0%; HT1080 IDH1KD tx: 3%; DT40 TDP1 no CPT: 0%; IL1B secr inh: 7; ELG1 repair inh: -14%; DT40 TDP1 CPT: -1%

How did COc1cccc(C2=NC(C)(C)NC(c3ccccc3O)C2)c1 (centres undefined) do in these assays?
HT1080-NT tox: 0%; HT1080 IDH1KD tx: -5%; DT40 TDP1 no CPT: 18µM*; IL1B secr inh: inconclusive; ELG1 repair inh: inconclusive; DT40 TDP1 CPT: 15µM*

Results for CCC(CC)C(=O)N(C)c1c(C)nc2c(OCC(=O)C(C)(C)C)cccn12 ?
HT1080-NT tox: inconclusive; HT1080 IDH1KD tx: 11%; DT40 TDP1 no CPT: inconclusive; IL1B secr inh: 25; DT40 TDP1 CPT: -20%

How did CN(CCOc1ccc(Br)cc1)C(=O)CNC(=O)c1ccc2ccccc2c1 do in these assays?
HT1080-NT tox: -9%; HT1080 IDH1KD tx: -26%; DT40 TDP1 no CPT: inconclusive; IL1B secr inh: -91*; ELG1 repair inh: -3%; DT40 TDP1 CPT: -16%

How did O=[N+]([O-])c1ccc(NCc2ccc3c(c2)OCO3)cc1 do in these assays?
HT1080-NT tox: 0%; HT1080 IDH1KD tx: -1%; DT40 TDP1 no CPT: inconclusive; IL1B secr inh: -14; ELG1 repair inh: 11%; DT40 TDP1 CPT: -2%

Bioassay records from PubChem.
